These results are taken from PubChem BioAssay (NCATS).

The structures appear in SMILES notation. Results filed as inconclusive are left out. Calls of active or inactive are those of the source. Calls follow the shape of the dose curve; as a rule, active = well fitted inhibition curve with a large enough effect; inconclusive = small, poorly fitted or top-dose-only effect; inactive = flat fitted curve, though single readings scatter.

Common to all, as to experiment: qHTS profiling for inhibitors of Plasmodium falciparum proliferation (AID 504749); also: nearly all actives have a fitted effect of over 60% in size
Conditions in all cases: P. falciparum in erythrocytes, SYBR Green DNA, 72 h; series mostly up to 28.7 µM
On the technique in general: In qHTS, concentration-response curves come from the screen itself.

One assay deals with CP237. The essentials: (§1)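 Three-day growth assay of blood-stage parasites in erythrocytes (0.3% parasitemia, 2.5% hematocrit) at 37 C, 5% CO2, quantified by SYBR Green DNA staining after overnight detergent lysis.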
The test system of the next assay is CP238. In outline:
as §1

The test system of a further assay is CP247. In outline:
as §1

The subject of the next assay is CP252. The essentials: as §1
Another assay has as its system CP201. In outline: as §1
The subject of another assay is CP211. The essentials:
as §1

A further assay has as its system CP215. In outline:
as §1

The subject of another assay is CP217. In outline: as §1
The subject of another assay is CP250. In outline:
as §1

A further assay deals with CP203. The essentials: as §1
Potency is read from the fitted curve at half-maximal effect.

Take `Nc1c2ccccc2nc2ccccc12`: the Potency is 8.91 µM (active) in the assay with CP237, 10 µM (active) in the assay on CP238, 10 µM (active) in the assay on CP247 and 10 µM (active) with CP252.
For `CCCCCCCCCCCCCCCC[N+](C)(C)Cc1ccccc1`, the Potency in the assay on CP201 was 12 µM (active); with CP211, 10.7 µM (active); with CP215 it was 9.53 µM (active); in the assay on CP217, 3.16 µM (active); in the assay on CP237, 3.55 µM (active); with CP238, 0.891 µM (active). For the same molecule, the Potency with CP247 was 2.24 µM (active); with CP250 it was 2.51 µM (active); with CP252, 3.16 µM (active).
Consider `CC(NCCC(c1ccccc1)c1ccccc1)c1ccccc1` (stereo unspecified), for which the Potency is 8.91 µM (active) in the assay on CP217, 10 µM (active) in the assay on CP237, 7.94 µM (active) with CP247 and 10 µM (active) in the assay with CP252.
As to `Nc1ncnc2nc[nH]c12`, the Potency entry in the assay on CP201, with CP203, in the assay with CP211, with CP215, in the assay on CP217 and in the assay on CP237 was “inactive” throughout. Further, the Potency entry in the assay with CP238, in the assay with CP247, in the assay on CP250 and in the assay with CP252 was “inactive” throughout.
For `O=[N+]([O-])c1ccc(O)c2ncccc12`, the Potency with CP247 is 11.2 µM (active); with CP252, 8.91 µM (active).
Turning to `Nc1ccc2cc3ccc(N)cc3nc2c1`, in the assay with CP237, the Potency is 12.6 µM (active).
With `CN1CCCN(C(c2ccccc2)c2ccc(Cl)cc2)CC1` (stereo unspecified), the Potency in the assay with CP217 is 14.1 µM (active); in the assay on CP237 it was 11.2 µM (active); with CP247, 11.2 µM (active); with CP250 it was 12.6 µM (active).
Turning to `O=S(=O)(O)c1ccc2nc(-c3ccccc3)[nH]c2c1`, the Potency result with CP201, in the assay on CP203, with CP211, in the assay with CP215, in the assay with CP217 and in the assay with CP237 was “inactive” throughout. The Potency result in the assay on CP238, in the assay on CP247, in the assay with CP250 and with CP252 was “inactive” each time.
For the molecule `CCCCCCCCCCCCCCCC[n+]1ccccc1`, the Potency is 7.57 µM (active) in the assay with CP201; 9.53 µM (active) with CP203; 6.75 µM (active) with CP211; 13.5 µM (active) with CP215; 5.62 µM (active) in the assay on CP217; 7.94 µM (active) with CP237. For the same molecule, the Potency in the assay on CP238 is 7.08 µM (active); in the assay with CP247, 5.62 µM (active); in the assay on CP250, 6.31 µM (active); in the assay with CP252, 6.31 µM (active).
With `CCCCCCCCCCCCCC[N+](C)(C)C`, the Potency in the assay with CP201 is 12 µM (active); with CP203 it was 6.75 µM (active); in the assay on CP211 it was 6.01 µM (active); in the assay on CP215, 8.49 µM (active); with CP217, 8.91 µM (active); in the assay on CP237, 5.01 µM (active). In addition, the Potency with CP238 is 3.98 µM (active); with CP247 it was 3.98 µM (active); in the assay with CP250 it was 5.62 µM (active); with CP252 it was 7.08 µM (active).
Regarding `CN1CCC(Nc2ncc3ncnc(Nc4ccc(F)c(Cl)c4)c3n2)CC1`, the Potency in the assay on CP217 was 11.2 µM (active); in the assay with CP252 it was 7.94 µM (active).
Regarding `O=C(Nc1ccc(Cl)cc1)Nc1ccc(Cl)c(Cl)c1`, the Potency was 7.57 µM (active) with CP201; 4.26 µM (active) with CP203; 6.01 µM (active) in the assay on CP211; 6.75 µM (active) in the assay on CP215; 2.24 µM (active) in the assay with CP217; 2 µM (active) with CP237. In addition, the Potency is 3.55 µM (active) in the assay on CP238, 3.98 µM (active) with CP247, 3.16 µM (active) in the assay with CP250 and 3.55 µM (active) with CP252.
